Drawing on ChEMBL document CHEMBL1961873, “Compounds: GSK PKIS; Assays: Nanosyn kinase panel” (2012), this text covers inhibition for two molecules.

Assay [1] has as its target Protein kinase C gamma type (Homo sapiens) (UniProt P05129). As to conditions: at 1 µM.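 Also: each value is an averaged percent inhibition of the enzyme.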
The target in assay [2] is T1, Protein kinase C iota type (Homo sapiens) (UniProt P41743).
T1 sequence (whole entry): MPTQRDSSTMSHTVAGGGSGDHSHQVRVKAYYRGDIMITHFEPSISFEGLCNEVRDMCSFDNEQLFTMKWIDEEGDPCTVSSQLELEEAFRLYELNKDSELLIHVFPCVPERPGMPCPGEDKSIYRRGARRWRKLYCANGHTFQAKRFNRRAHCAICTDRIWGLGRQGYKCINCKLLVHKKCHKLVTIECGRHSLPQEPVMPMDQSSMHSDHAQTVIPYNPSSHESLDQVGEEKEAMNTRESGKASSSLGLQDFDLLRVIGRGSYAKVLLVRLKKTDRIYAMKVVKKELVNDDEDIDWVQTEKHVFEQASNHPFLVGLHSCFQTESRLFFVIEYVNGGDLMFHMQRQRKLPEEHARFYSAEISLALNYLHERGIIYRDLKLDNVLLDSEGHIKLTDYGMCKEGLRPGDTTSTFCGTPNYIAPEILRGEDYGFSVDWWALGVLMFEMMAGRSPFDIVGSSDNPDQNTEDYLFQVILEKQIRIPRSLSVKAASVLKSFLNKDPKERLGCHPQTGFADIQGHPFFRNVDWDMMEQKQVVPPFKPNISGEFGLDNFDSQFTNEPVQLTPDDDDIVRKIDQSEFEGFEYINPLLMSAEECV
As to conditions: at 0.1 µM.

Assay [3] has as its target T1, Protein kinase C iota type (Homo sapiens). The conditions noted are these: at 1 µM.
Assay [4] has as its target Protein kinase C theta type (Homo sapiens) (UniProt Q04759). As to conditions: at 0.1 µM.
Assay [5] shares this target. As to conditions: at 1 µM.
Assay [6] addresses Protein kinase C beta type (Homo sapiens) (UniProt P05771). As to conditions: at 0.1 µM.
Assay [7] shares this target. The conditions noted are these: at 1 µM.
Assay [8] addresses T2, Serine/threonine-protein kinase D1 (Homo sapiens) (UniProt Q15139).
T2 sequence (whole entry): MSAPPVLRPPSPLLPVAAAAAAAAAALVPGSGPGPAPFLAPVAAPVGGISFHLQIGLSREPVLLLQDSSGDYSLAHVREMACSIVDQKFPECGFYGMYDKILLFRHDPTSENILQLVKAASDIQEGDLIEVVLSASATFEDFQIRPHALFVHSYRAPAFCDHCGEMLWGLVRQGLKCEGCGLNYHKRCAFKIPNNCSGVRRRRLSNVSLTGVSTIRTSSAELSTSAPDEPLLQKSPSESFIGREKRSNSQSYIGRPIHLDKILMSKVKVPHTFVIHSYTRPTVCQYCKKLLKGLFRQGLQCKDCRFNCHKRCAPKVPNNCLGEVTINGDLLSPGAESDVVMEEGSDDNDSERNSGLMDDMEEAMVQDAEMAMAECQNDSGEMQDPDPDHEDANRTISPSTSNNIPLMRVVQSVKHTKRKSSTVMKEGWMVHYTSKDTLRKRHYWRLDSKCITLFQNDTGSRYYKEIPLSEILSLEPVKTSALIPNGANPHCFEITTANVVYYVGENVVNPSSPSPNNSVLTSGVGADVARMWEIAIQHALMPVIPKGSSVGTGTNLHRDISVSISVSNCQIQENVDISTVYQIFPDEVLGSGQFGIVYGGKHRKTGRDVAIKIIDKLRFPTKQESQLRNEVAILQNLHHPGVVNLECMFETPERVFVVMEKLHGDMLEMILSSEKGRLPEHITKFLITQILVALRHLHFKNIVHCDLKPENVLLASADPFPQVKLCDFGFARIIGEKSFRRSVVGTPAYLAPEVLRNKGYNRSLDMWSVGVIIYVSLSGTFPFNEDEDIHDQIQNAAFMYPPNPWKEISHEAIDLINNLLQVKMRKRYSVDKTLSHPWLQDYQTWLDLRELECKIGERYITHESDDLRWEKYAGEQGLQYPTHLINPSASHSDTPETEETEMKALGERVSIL
The conditions noted are these: at 0.1 µM.

In assay [9] the target is T2, Serine/threonine-protein kinase D1 (Homo sapiens). The conditions noted are these: at 1 µM.
In assay [10] the target is T3, Serine/threonine-protein kinase D2 (Homo sapiens) (UniProt Q9BZL6).
T3 sequence (whole entry): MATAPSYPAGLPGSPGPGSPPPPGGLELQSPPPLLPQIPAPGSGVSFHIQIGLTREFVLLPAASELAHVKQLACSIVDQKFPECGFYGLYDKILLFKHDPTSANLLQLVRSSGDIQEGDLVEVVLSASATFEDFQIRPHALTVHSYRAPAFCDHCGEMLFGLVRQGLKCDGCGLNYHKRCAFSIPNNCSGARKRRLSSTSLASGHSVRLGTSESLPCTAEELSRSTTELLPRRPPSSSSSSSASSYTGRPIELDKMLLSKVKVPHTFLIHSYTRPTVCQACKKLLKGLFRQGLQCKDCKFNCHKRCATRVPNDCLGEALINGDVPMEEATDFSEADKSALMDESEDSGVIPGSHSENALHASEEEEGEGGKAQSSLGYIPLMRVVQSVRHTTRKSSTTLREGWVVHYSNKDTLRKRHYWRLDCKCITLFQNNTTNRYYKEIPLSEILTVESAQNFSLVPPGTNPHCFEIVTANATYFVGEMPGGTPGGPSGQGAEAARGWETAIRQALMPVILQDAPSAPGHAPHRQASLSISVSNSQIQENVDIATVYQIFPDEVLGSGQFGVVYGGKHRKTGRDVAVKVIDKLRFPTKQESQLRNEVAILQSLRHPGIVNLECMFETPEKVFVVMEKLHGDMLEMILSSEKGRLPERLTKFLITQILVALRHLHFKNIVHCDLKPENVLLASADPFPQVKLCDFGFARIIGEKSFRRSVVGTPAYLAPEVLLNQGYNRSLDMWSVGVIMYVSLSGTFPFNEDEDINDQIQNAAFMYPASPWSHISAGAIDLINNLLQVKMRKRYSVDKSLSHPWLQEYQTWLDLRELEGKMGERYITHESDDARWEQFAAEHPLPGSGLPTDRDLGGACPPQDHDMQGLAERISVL
As to conditions: at 0.1 µM.

Assay [11] deals with T3, Serine/threonine-protein kinase D2 (Homo sapiens). The conditions noted are these: at 1 µM.
Assay [12] has as its target T4, Serine/threonine-protein kinase D3 (Homo sapiens) (UniProt O94806).
T4 sequence (whole entry): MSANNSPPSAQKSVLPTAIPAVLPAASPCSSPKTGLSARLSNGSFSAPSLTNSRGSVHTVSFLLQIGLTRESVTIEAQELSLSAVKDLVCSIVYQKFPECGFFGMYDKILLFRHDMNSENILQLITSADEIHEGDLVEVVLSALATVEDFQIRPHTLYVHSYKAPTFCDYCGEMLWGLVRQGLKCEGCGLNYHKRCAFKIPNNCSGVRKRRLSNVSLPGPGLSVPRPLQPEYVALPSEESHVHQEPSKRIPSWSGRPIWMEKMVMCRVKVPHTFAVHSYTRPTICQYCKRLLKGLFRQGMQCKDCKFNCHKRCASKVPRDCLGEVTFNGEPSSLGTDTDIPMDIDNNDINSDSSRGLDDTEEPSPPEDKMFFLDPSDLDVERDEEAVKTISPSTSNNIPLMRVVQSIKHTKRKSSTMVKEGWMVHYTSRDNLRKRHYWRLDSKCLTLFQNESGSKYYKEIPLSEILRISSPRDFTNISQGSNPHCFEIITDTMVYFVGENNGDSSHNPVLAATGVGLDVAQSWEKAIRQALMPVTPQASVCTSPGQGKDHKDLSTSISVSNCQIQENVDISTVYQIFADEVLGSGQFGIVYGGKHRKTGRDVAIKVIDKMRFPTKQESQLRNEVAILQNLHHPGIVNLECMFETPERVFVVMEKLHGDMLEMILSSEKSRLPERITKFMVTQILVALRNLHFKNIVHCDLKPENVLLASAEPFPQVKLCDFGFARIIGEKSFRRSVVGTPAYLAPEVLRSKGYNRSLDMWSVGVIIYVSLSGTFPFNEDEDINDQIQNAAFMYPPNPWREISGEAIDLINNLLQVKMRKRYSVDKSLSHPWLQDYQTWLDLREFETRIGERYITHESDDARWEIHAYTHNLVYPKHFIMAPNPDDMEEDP
The conditions noted are these: at 0.1 µM.

In assay [13] the target is T4, Serine/threonine-protein kinase D3 (Homo sapiens). The conditions noted are these: at 1 µM.
The target in assay [14] is T5, cGMP-dependent protein kinase 1 (Homo sapiens) (UniProt Q13976).
T5 sequence (whole entry): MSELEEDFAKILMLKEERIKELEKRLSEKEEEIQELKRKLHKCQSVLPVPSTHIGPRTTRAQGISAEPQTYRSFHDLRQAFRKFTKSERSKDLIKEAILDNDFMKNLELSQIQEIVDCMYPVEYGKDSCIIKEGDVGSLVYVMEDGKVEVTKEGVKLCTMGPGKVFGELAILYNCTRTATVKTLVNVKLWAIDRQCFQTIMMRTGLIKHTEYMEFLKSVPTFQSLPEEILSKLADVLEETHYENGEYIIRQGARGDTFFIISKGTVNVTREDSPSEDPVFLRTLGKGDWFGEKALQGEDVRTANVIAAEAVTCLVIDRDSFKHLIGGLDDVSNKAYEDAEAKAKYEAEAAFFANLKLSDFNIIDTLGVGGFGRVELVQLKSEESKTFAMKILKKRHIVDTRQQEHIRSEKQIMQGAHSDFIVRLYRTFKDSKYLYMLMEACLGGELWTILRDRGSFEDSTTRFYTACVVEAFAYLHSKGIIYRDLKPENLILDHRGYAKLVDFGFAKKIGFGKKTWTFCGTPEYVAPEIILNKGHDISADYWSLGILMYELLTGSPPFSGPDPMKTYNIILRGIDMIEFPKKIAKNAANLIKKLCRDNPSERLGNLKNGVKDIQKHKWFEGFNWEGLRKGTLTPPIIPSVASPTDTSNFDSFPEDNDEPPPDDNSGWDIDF
The conditions noted are these: at 0.1 µM.

For assay [15], the target named is T5, cGMP-dependent protein kinase 1 (Homo sapiens). As to conditions: at 1 µM.
The target in assay [16] is T6, cGMP-dependent protein kinase 2 (Homo sapiens) (UniProt Q13237).
T6 sequence (whole entry): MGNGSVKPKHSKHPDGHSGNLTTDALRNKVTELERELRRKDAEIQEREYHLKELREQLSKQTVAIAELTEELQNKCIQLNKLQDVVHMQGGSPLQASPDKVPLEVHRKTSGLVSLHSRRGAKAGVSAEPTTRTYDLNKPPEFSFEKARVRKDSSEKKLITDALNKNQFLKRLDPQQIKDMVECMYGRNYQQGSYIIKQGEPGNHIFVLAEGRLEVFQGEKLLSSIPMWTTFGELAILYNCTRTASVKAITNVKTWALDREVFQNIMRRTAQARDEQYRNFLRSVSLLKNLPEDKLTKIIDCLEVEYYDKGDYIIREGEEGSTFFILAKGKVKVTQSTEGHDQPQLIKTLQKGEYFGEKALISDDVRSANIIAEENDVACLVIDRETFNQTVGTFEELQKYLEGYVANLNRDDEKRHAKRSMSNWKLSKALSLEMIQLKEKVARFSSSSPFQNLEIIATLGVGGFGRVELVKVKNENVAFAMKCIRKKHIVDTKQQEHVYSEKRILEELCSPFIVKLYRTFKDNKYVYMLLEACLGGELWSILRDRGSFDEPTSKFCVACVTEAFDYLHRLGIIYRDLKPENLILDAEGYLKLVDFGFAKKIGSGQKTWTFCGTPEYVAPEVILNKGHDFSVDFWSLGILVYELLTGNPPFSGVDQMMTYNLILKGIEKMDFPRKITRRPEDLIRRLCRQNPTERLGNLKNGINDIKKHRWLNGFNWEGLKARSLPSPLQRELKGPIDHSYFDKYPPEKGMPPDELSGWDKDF
As to conditions: at 0.1 µM.

Assay [17] addresses T6, cGMP-dependent protein kinase 2 (Homo sapiens). As to conditions: at 1 µM.
The target of assay [18] is T7, cAMP-dependent protein kinase catalytic subunit PRKX (Homo sapiens) (UniProt P51817).
T7 sequence (whole entry): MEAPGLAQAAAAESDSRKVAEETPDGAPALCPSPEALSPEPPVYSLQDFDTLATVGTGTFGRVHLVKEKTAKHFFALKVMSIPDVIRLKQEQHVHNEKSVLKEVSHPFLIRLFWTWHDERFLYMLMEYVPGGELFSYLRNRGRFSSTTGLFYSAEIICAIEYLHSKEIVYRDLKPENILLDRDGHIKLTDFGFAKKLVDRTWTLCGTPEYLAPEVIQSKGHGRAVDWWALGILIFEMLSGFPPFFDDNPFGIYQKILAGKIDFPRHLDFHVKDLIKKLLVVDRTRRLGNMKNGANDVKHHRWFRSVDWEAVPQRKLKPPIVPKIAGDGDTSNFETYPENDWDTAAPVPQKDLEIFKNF
The conditions noted are these: at 0.1 µM.

Assay [19] concerns the target T7, cAMP-dependent protein kinase catalytic subunit PRKX (Homo sapiens). As to conditions: at 1 µM.
Assay [20] has as its target Rho-associated protein kinase 1 (Homo sapiens) (UniProt Q13464). The conditions noted are these: at 0.1 µM.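 Also: values are mean percent inhibition of ROCK1.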

Sequence of Protein kinase C beta type (Homo sapiens) (P05771 2-671 limits assumed): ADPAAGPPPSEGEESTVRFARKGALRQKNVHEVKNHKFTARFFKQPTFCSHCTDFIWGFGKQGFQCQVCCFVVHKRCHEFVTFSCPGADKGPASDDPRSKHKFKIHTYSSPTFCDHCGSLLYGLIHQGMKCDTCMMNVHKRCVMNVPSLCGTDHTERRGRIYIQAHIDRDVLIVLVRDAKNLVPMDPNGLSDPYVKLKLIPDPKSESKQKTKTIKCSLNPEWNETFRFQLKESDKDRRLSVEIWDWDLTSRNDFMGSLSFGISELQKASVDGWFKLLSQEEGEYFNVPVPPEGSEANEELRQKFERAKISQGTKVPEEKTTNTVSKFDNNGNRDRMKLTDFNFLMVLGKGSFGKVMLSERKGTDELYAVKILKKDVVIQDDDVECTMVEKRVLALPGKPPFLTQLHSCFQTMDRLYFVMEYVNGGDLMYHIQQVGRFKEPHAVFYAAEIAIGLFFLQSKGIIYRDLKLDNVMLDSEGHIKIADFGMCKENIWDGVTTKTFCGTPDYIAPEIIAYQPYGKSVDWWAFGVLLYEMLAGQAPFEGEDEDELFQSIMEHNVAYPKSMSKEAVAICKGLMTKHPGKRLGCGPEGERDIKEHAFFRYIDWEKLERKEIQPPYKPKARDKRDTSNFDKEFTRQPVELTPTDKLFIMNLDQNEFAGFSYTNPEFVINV
Sequence of Protein kinase C theta type (Homo sapiens) (Q04759 whole entry, looked up): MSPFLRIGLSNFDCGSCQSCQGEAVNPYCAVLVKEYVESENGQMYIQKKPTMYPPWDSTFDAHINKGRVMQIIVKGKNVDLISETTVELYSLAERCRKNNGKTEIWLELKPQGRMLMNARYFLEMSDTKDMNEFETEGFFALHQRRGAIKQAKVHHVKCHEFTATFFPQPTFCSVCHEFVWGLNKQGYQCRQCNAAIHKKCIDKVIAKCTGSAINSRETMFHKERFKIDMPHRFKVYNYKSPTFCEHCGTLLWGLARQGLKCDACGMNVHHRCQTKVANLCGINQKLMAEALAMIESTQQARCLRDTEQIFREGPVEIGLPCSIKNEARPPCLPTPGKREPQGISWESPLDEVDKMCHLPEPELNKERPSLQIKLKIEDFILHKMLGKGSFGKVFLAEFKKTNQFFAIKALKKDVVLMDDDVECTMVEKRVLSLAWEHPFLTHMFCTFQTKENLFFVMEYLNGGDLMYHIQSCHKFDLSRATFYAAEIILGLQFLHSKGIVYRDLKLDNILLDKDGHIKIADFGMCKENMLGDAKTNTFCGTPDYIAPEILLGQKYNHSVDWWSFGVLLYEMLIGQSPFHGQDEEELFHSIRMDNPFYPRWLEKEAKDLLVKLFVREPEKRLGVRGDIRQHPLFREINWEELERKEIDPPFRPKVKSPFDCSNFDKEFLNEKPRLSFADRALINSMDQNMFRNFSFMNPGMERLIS
Sequence of Rho-associated protein kinase 1 (Homo sapiens) (Q13464 2-1354 limits assumed): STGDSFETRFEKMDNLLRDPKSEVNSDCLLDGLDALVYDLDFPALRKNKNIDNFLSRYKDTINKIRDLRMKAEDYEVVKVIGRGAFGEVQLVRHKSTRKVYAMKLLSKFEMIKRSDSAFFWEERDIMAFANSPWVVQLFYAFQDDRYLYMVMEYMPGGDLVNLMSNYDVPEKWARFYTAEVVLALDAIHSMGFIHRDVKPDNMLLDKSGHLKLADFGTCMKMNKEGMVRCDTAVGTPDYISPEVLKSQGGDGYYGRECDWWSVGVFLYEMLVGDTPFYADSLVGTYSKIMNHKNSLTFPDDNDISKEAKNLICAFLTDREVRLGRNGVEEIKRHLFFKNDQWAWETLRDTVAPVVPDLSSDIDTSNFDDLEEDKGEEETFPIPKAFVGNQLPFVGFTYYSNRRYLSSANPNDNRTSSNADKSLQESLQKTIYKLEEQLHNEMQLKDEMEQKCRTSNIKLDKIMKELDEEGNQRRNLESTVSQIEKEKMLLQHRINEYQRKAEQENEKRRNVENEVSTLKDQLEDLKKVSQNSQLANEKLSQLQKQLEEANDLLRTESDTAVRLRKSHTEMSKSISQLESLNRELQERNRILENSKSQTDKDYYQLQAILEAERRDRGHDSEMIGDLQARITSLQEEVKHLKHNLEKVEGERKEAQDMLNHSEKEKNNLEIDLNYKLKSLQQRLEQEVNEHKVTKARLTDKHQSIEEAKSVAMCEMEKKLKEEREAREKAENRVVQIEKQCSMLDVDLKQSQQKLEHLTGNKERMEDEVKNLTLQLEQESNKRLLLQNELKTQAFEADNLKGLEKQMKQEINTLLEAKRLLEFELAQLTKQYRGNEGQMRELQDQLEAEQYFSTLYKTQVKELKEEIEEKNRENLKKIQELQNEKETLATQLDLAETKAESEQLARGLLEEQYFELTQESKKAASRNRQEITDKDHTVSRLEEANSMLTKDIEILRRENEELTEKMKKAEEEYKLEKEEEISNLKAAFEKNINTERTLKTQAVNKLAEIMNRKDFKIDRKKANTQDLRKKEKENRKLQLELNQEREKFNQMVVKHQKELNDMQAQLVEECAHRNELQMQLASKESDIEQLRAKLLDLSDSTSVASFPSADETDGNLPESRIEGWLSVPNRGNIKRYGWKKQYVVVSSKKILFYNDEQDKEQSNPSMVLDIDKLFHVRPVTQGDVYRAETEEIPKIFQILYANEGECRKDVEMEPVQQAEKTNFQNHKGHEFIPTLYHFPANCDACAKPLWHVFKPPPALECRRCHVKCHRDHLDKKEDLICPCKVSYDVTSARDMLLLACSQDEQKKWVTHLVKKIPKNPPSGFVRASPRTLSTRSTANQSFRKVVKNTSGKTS

The inhibition is the drop in the measured response relative to a control, in per cent. For `Nc1ncc(-c2cccc(S(N)(=O)=O)c2)c2scc(-c3ccc(F)c(Cl)c3)c12`, the inhibition in assay [1] is 2.77%; in assay [2], 1.76%; in assay [3], 2.27%; in assay [4], 1.73%; in assay [5] it was 2.11%; in [6] it was 0.92%. The inhibition in assay [7] stood at 1.52%; in assay [8], 6.59%; in assay [9], 35%; in assay [10] it was 8.43%; in assay [11] it was 43.8%; in [12], 6.03%. The inhibition in assay [13] was 33.1%; in [14], 1.07%; in assay [15], -0.14%; in assay [16], 2.34%; in assay [17] it was 1.46%; in [18], 1.86%. In addition, the inhibition in assay [19] was 1.14%; in assay [20], 1.03%.

Take `O=C(Nc1n[nH]c2cc(-c3ccc(F)cc3)ccc12)C1CC1`: the inhibition in assay [1] was 5.71%; in assay [2], 2.42%; in [3], 3.67%; in assay [4], 3%; in [5], 5.04%; in assay [6], 2.1%. The inhibition in assay [7] amounted to 4.04%; in [8], 3.02%; in assay [9], 5.62%; in assay [10], 2.7%; in [11] it was 4.37%; in assay [12] it was 3.68%. Moreover, the inhibition in assay [13] amounted to 5.25%; in assay [14], 4.3%; in assay [15] it was 6.58%; in [16], 3.33%; in assay [17] it was 5.58%; in [18], 2.23%. For the same molecule, the figures for the inhibition in [19] and in assay [20] were 3.66% and 6.12%, respectively.
